Test results as given in PubChem BioAssay AID1032 (The Scripps Research Institute Molecular Screening Center, 2008).
Out of some 200,000 compounds screened, about 670 (0.34%) were called active. This is one part of a sample in which actives are shown more often than they occur. A number with no mark means an inactive call. Cut-off read from the data, not from the text of the source: active = activation above about 22%; inactive = the rest.

Each molecule was assayed against Peroxisome proliferator-activated receptor gamma (Homo sapiens) (UniProt P37231) (assay: compounds enhancing SRC-2 coactivator binding to PPARgamma – biochemical, HTS, primary screen (AID 1032;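 note: 0% = vehicle and 100% = reference agonist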)). Settings: PPARgamma LBD-SRC-2 recruitment, at 8 µM, hits give high values.
Peroxisome proliferator-activated receptor gamma (Homo sapiens), sequence (P37231 whole entry, looked up, the tested form may be a part): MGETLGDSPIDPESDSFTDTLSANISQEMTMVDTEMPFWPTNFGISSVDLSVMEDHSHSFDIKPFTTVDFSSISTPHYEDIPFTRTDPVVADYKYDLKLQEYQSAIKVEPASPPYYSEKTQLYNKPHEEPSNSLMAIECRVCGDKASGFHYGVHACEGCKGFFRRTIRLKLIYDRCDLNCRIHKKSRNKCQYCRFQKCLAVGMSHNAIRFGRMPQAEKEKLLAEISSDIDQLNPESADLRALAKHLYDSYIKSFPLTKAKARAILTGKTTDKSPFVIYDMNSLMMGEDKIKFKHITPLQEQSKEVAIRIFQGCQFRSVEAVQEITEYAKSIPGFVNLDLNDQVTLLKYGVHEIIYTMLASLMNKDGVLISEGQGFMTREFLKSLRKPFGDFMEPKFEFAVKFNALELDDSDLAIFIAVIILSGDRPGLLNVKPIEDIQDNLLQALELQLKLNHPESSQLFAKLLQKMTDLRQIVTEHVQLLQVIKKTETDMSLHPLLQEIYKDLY
For `CSC1=NP(=S)(SC)N(C)c2nc3n(c21)CCC3` (stereo not given), the activation was 76.2% (active).
`CN(C)/C=C(\C=[N+](C)C)c1[nH]ncc1[N+](=O)[O-]` gave an activation of 3.67%.
In the case of `COc1cc(-n2c(=S)[nH]c3ccc(C)cc3c2=O)c(Cl)cc1Cl`, the activation is reported as 24.8% (active).
Work on `O=C(Cc1ccccc1[N+](=O)[O-])N1CCN(Cc2ccc3c(c2)OCO3)CC1` yielded an activation of 0.02%.
In the case of `CC(C)CN1CCN(Cc2ccccc2C(F)(F)F)CC1CCO` (stereo not given), the activation is reported as -9.41%.
`Cc1cccc2c(CCN)c[nH]c12` was tested, and the activation was 0.78%.
Molecule `O=C1NC(=O)N(c2ccccc2)C(=O)/C1=C/c1ccc([N+](=O)[O-])s1` has an activation of 0.92%.
`Cc1ccsc1C(=O)C1CCCN(Cc2ccc(O)cc2)C1` (stereo not given) gave an activation of 4.16%.
For `CCN1CCN(c2ccc([N+](=O)[O-])cc2C#N)CC1`, the activation was 6.97%.
`COc1ccc(CN2C(=O)NC(=O)/C(=C\c3ccc(OC)c(OC)c3OC)C2=O)cc1` showed an activation of 11%.
